Common to all, as to assay type: functional
Assay [1] deals with Plasmodium falciparum. The experiment in a line: GSK_TCMDC: Inhibition of Plasmodium falciparum 3D7 in whole red blood cells, using parasite LDH activity as an index of growth. Test compounds present at 2uM.
The test system of assay [2] is Plasmodium falciparum. In words: GSK_TCMDC: Inhibition of Plasmodium falciparum Dd2 in whole red blood cells, using parasite LDH activity as an index of growth. Test compounds present at 2uM.
A further assay deals with HepG2. In words: GSK_TCMDC: Percent inhibition of human HepG2 cell line. Test compounds present at 10uM.

Molecules are shown by their SMILES.

Among the data in ChEMBL document CHEMBL1157539, “Thousands of chemical starting points for antimalarial lead identification” (Nature, 2010) are Inhibition values, retold here.

Regarding `CCCN(CCC)C(=O)c1cc(C(=O)N[C@@H](Cc2ccccc2)[C@H](O)CNC(C)(C)c2cccc(OC)c2)cc(N2CCCCS2(=O)=O)c1`, the Inhibition worked out at 99% in the assay on Plasmodium falciparum [1], 74% with Plasmodium falciparum [2] and 16% in the assay on HepG2.

Take `Cc1cccc2nc(O)c([N+](=O)[O-])c(O)c12`: the Inhibition with Plasmodium falciparum [1] is given as 95%; in the assay with Plasmodium falciparum [2] it was 0%; in the assay on HepG2, 0%.

`Nc1c2c(nc3ccc(Oc4ccc(Br)cc4Br)cc13)CCCC2`: the Inhibition worked out at 99% in the assay on Plasmodium falciparum [1], 47% in the assay on Plasmodium falciparum [2] and 33% in the assay on HepG2.

As for `O=C(Nc1cccc(C(F)(F)F)c1)NC1CCN(c2ccnc3ccccc23)C1.O=C(O)C(F)(F)F` (stereo not drawn), the Inhibition amounted to 100% with Plasmodium falciparum [1], 69% with Plasmodium falciparum [2] and 23% in the assay on HepG2.

For the compound `CCOC(=O)CCCCCNC[C@H](O)c1ccccc1.Cl`, the figures for the Inhibition with Plasmodium falciparum [1], in the assay on Plasmodium falciparum [2] and in the assay on HepG2 were 98%, 0% and 2%, respectively.

Turning to `N=C(N)c1ccc(C=Cc2ccc(C(=N)N)cc2O)cc1.O=S(=O)(O)CCO`, the Inhibition in the assay on Plasmodium falciparum [1] was determined as 92%; with Plasmodium falciparum [2], 80%; with HepG2, 10%.

Turning to `O=C(c1cc(-c2ccco2)n[nH]1)N1CCN(S(=O)(=O)c2ccc(Br)cc2)CC1`, the Inhibition with Plasmodium falciparum [1] came out at 95%; with Plasmodium falciparum [2] it was 90%; with HepG2 it was 1%.

In the case of `Cc1ccc2[nH]c(C)cc(=NN=Cc3ccc(Cl)cc3)c2c1`, the Inhibition was 100% in the assay on Plasmodium falciparum [1], 35% with Plasmodium falciparum [2] and 0% in the assay on HepG2.

Take `NCCNC(=O)c1ccc(-c2cnc3[nH]cc(-c4ccc(C(N)=O)cc4)c3c2)cc1`: the Inhibition in the assay with Plasmodium falciparum [1] is 99%; in the assay with Plasmodium falciparum [2], 98%; in the assay on HepG2, 2%.

On to `CC(C)CCN(Cc1cncn1Cc1cccc(Cl)c1)C(=O)c1cncc(-c2ccccc2)c1`, for which the Inhibition in the assay on Plasmodium falciparum [1] was 99%; with Plasmodium falciparum [2], 0%; in the assay on HepG2, 9%.

`CCCN1CCN(CCCCNc2c3ccccc3nc3ccccc23)CC1.Cl`: the Inhibition in the assay with Plasmodium falciparum [1] was 100%; with Plasmodium falciparum [2] it was 0%; in the assay with HepG2, 34%.

On to `Cc1cc(N[C@@H](Cc2ccccc2)C(=O)NCCOc2ccccc2)nc(NCCc2ccccn2)n1.O=C(O)C(F)(F)F`, for which the Inhibition in the assay on Plasmodium falciparum [1] was 92%; in the assay on Plasmodium falciparum [2], 42%; in the assay on HepG2, 12%.

Regarding `COc1ccccc1C1CCN(C2CCC(NC(=O)/C=C/c3cc(F)c(F)cc3F)CC2)CC1` (stereo not drawn), the Inhibition is 85% in the assay with Plasmodium falciparum [1], 0% with Plasmodium falciparum [2] and 39% in the assay on HepG2.

On to `N=C(N)c1ccc(NC(=O)c2cc(Sc3ccc(O)c(C(=O)Nc4ccc(C(=N)N)cc4)c3)ccc2O)cc1`, for which the Inhibition worked out at 93% in the assay with Plasmodium falciparum [1], 87% in the assay on Plasmodium falciparum [2] and 11% in the assay on HepG2.

Turning to `Cc1ccc2[nH]c(/C=C/c3cccc4cc[nH]c34)nc2c1`, the results for the Inhibition with Plasmodium falciparum [1], in the assay with Plasmodium falciparum [2] and in the assay with HepG2 were 100%, 92% and 9%, respectively.

Regarding `Cc1cc(C(=O)Nc2ccc(-c3nc4ccccc4[nH]3)cc2)ccc1[N+](=O)[O-]`, the Inhibition worked out at 100% in the assay on Plasmodium falciparum [1], 47% in the assay with Plasmodium falciparum [2] and 55% with HepG2.

With `COc1ccc(CCNC(=O)c2cc(C)ccc2O)cc1-c1ccc(C(C)(C)C)cc1`, the values for the Inhibition with Plasmodium falciparum [1], in the assay with Plasmodium falciparum [2] and in the assay with HepG2 were 97%, 94% and 1%, respectively.

As to `Cc1cc(Cl)c(S(=O)(=O)N2CCc3ccccc32)cc1OCC(=O)NC1CCCCC1`, the Inhibition in the assay on Plasmodium falciparum [1] worked out at 100%; in the assay with Plasmodium falciparum [2] it was 93%; in the assay with HepG2, 28%.

As to `COc1ccc(O)c(C(=O)c2cc(C(=O)NCCc3ccccc3)c(=O)n(CCc3ccccc3)c2)c1`, the Inhibition in the assay with Plasmodium falciparum [1] was 97%; in the assay on Plasmodium falciparum [2], 18%; in the assay with HepG2, 11%.

Consider `CCN(CC)CCCC(C)Nc1c(-c2ccc(OC)cc2)cnc2ccccc12` (stereo not drawn), for which the values for the Inhibition in the assay on Plasmodium falciparum [1], with Plasmodium falciparum [2] and in the assay on HepG2 were 93%, 38% and 3%, respectively.

Turning to `O=C(Nc1ccc(Cl)cc1C(=O)Nc1cccc(F)c1)c1ccc([N+](=O)[O-])cc1`, the Inhibition is reported as 89% in the assay on Plasmodium falciparum [1], 54% in the assay with Plasmodium falciparum [2] and 10% in the assay with HepG2.

In the case of `Cn1cc(CCNc2ccnc(NCCc3coc4ccccc34)n2)c2ccccc21`, the results for the Inhibition with Plasmodium falciparum [1], with Plasmodium falciparum [2] and in the assay with HepG2 were 87%, 28% and 26%, respectively.

Turning to `O=C(O)C(F)(F)F.c1ccc(CN2CCC(NCc3ccccc3-c3ccc(CNC4CCCC4)cc3)CC2)cc1`, the Inhibition with Plasmodium falciparum [1] is reported as 100%; with Plasmodium falciparum [2], 33%; in the assay with HepG2 it was 38%.

`CC(C)C[C@H](NC(=O)c1cc(-c2ccc(F)cc2)no1)C(=O)O.CC(C)C[C@H](NC(=O)c1conc1-c1ccc(F)cc1)C(=O)O`: the Inhibition in the assay on Plasmodium falciparum [1] came out at 82%; in the assay on Plasmodium falciparum [2], 4%; with HepG2 it was 7%.

`C#CC[C@@H](NC(N)=O)C(=O)O`: the Inhibition was 97% with Plasmodium falciparum [1], 0% in the assay on Plasmodium falciparum [2] and 1% with HepG2.

As to `CN1CCc2ccc(NC(=O)Nc3cccc([N+](=O)[O-])c3)cc2C1`, the results for the Inhibition with Plasmodium falciparum [1], with Plasmodium falciparum [2] and with HepG2 were 87%, 3% and 0%, respectively.

As for `Cc1ccc(Cn2cnc(N3CC(C)NC(C)C3)cc2=O)cc1NC(=O)Nc1ccc(-c2ccccc2)cc1.O=C(O)C(F)(F)F` (stereo not drawn), the Inhibition is 96% with Plasmodium falciparum [1], 15% with Plasmodium falciparum [2] and 18% in the assay with HepG2.

Turning to `Cc1cc(Nc2ccc3ccccc3c2)n2ncnc2n1`, the values for the Inhibition in the assay on Plasmodium falciparum [1], with Plasmodium falciparum [2] and with HepG2 were 96%, 95% and 11%, respectively.

`COc1ccc(-c2nc3ccc(C)nc3nc2-c2ccc(OC)cc2)cc1`: the Inhibition in the assay with Plasmodium falciparum [1] amounted to 91%; with Plasmodium falciparum [2], 0%; with HepG2, 4%.

With `COc1ccc(CNC(=O)c2cnc3c(O)cccc3c2Nc2cccc(NC(=O)c3ccc(F)cc3)c2)cc1.O=C(O)C(F)(F)F`, the values for the Inhibition in the assay on Plasmodium falciparum [1], in the assay with Plasmodium falciparum [2] and in the assay on HepG2 were 91%, 65% and 50%, respectively.

Consider `CC(C)(C)C(=O)Nc1c(-c2cc(=O)oc3cc4c(cc23)CCC4)oc2ccccc12`, for which the Inhibition with Plasmodium falciparum [1] is recorded as 100%; with Plasmodium falciparum [2], 100%; with HepG2 it was 0%.
